An excerpt weighted towards active compounds, which were near 10% of everything screened.
Pf growth 48h – inhibits P. falciparum growth in the first generation, 48 h | P. falciparum luciferase growth in erythrocytes, 48 h | Potency, µM (series often up to 28.7 µM), usual class: inhibitors | AID 504832 | actives 5.9% (n = 310,000); active = well fitted inhibition curve with a large enough effect; inconclusive = small, poorly fitted or top-dose-only effect, or another doubt; inactive = no such curve, though single readings can be large or run the other way
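Cell-based growth assay: transgenic P. falciparum expressing firefly luciferase, cultured in red cells within RPMI 1640 containing 0.5% w/v Albumax, 24 mM bicarbonate and gentamycin. A drop in luciferase activity indicates inhibition.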
SARS PLpro yeast – blocks SARS-CoV papain-like protease in a yeast assay; S. cerevisiae expressing SARS-CoV PLpro, growth rescue; Potency, µM (top dose mostly 32.9 µM), usual class: activators; actives 0.19% (n = 330,000); AID 485353; note: nearly all actives have a fitted effect of over 55% in size
Pf growth 96h – P. falciparum growth inhibition at 96 hours; P. falciparum luciferase reporter growth, 96 h; Potency, µM (series often up to 28.7 µM), actives largely listed as inhibitors; actives 6.9% (n = 320,000); active = well fitted inhibition curve with a large enough effect; inconclusive = small, poorly fitted or top-dose-only effect, or another doubt; inactive = no such curve, though single readings can be large or run the other way
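96 h incubation, 37 C, 5% CO2, of luciferase-reporter P. falciparum-infected RBCs (2% hematocrit, 0.05% parasitemia final) with test compounds; endpoint luminescence.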
NS1 inh – inhibitors of influenza NS1 protein function; Potency, µM (top dose mostly 46.1 µM); actives 0.4% (n = 270,000); AID 2326; note: actives are rising curves; nearly all actives have a fitted effect of over 50% in size
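Recovery from NS1-induced slow growth read by OD600 in budding yeast switched to galactose assay medium (pH 6.0, -URA) at 1:100 dilution. Compound 23 nl per well; the matching strain lacking NS1 serves as control.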
Large screens that a line does not name were inactive. Unless noted, calls come from the whole dose curve.

CN(C)c1ccc(CNC(=O)C2CCC(CNc3c(N4CCCCC4)c(=O)c3=O)CC2)cc1 (stereo not drawn)	Pf growth 48h inconclusive
Cc1cc(Cl)ccc1C(=O)C1CCCN(C(=O)/C=C/c2cnn(C)c2)C1 (stereo not drawn)	Pf growth 96h 4.1µM
CN(C)C(C)(C)C#CCC(c1ccccc1)c1ccccc1	Pf growth 48h 9.3µM, Pf growth 96h inconclusive
C=CCc1ccccc1OCC(O)CN1CCN(c2ccc(C)cc2)CC1 (stereo not drawn)	Pf growth 48h inconclusive, Pf growth 96h 9.3µM
CCOC(=O)C1(Cc2cccc(F)c2)CCN(Cc2nc(CC)[nH]c2C)CC1	Pf growth 48h 3.3µM
COC(=O)Cc1ccc(NC(=S)N2CCCC(C)C2)cc1 (stereo not drawn)	none
CN1CCN(C2=Nc3cc(F)ccc3Cc3ccccc32)CC1	none (no result: NS1 inh)
COc1cc2c(cc1O)[C@@H]1Cc3ccc(OC)c(O)c3CN1CC2	Pf growth 48h 12µM, Pf growth 96h 6.6µM (no result: SARS PLpro yeast, NS1 inh)
O=C(NCCO)c1ccc(Cl)cc1	none (no result: Pf growth 48h, SARS PLpro yeast, Pf growth 96h)
Cc1ccc(C(C)(C)C)cc1S(=O)(=O)Nc1cccc(C(=O)N2CCN(c3ccccn3)CC2)c1	Pf growth 96h inconclusive (no result: NS1 inh)
COc1cc(NC(=O)c2ccccc2[N+](=O)[O-])ccc1NC(=O)C(C)C	Pf growth 96h 9.3µM
Cc1cc(C)c2sc(N(CCCN(C)C)C(=O)c3ccc(S(=O)(=O)N(C)C4CCCCC4)cc3)nc2c1	Pf growth 48h 10µM, Pf growth 96h inconclusive (no result: NS1 inh)
COC(=O)c1sccc1NC(=O)c1cc(-c2cccc(C)c2)nc2ccccc12	Pf growth 48h 9.3µM
COc1cccc(NC(=O)Cn2c(=O)n(C)c(=O)c3sc4c(c32)COC(C)(C)C4)c1	Pf growth 48h 4.1µM, Pf growth 96h 2.6µM
CC(OC(=O)c1ccc2c(c1)NC(=O)CS2)C(=O)c1ccc(F)cc1 (stereo not drawn)	none (no result: Pf growth 48h, Pf growth 96h, NS1 inh)
N#Cc1cc(S(=O)(=O)c2ccccc2)c(N)[nH]c1=O	Pf growth 48h 3.7µM, Pf growth 96h inconclusive
CCCn1c(N)c(N(CCOC)C(=O)c2ccc(F)cc2F)c(=O)[nH]c1=O	none
CC(C)(CNC(=O)Cc1ccc(Br)cc1)N1CCOCC1	none
CN(C)CCCN(C(=O)c1ccc(S(=O)(=O)N(C)C2CCCCC2)cc1)c1nc2ccc(Br)cc2s1	Pf growth 48h 13µM, Pf growth 96h inconclusive
O=C1c2ccccc2C(=O)c2c(Nc3cc4c5c(ccc6c7ccc8c9c(cc(Nc%10cccc%11c%10C(=O)c%10ccccc%10C%11=O)c(c3c56)c97)-c3ccccc3C8=O)C(=O)c3ccccc3-4)cccc21	none (no result: Pf growth 48h, SARS PLpro yeast, Pf growth 96h)
CC1CCCCC1NC(=O)CCS(=O)(=O)c1ccc2c(c1)NC(=O)CS2 (stereo not drawn)	none
COc1ccccc1C(=O)NC(CCSC)C(=O)OCC(=O)N1CCCC1=O (stereo not drawn)	none (no result: NS1 inh)
O=C(Nc1ccsc1C(=O)NC1CCCCC1)c1ccccc1	Pf growth 48h 7.4µM, Pf growth 96h inconclusive
O=C1CCCN1CC(=O)N1CCCC(Nc2cccc(F)c2)C1 (stereo not drawn)	SARS PLpro yeast inconclusive
c1ccc(NC2=NCCN2CC2CCCCCC2)cc1	Pf growth 48h inconclusive, Pf growth 96h inconclusive (no result: NS1 inh)
O=C(O)c1ccc(S(=O)(=O)N(Cc2ccc(F)cc2)C2CCCCC2)cc1	Pf growth 96h 12µM
COc1ccc(N(C)C(=S)Nc2ccc3nc(C)c(C)nc3c2)cc1	Pf growth 96h 2.3µM (no result: SARS PLpro yeast)
Cc1cc(Cl)ccc1C(=O)C1CCCN(C(=O)c2cscn2)C1 (stereo not drawn)	Pf growth 96h inconclusive
Cn1cc(/C=C/C(=O)N2CCCC(C(=O)c3ccc(C(C)(C)C)cc3)C2)cn1 (stereo not drawn)	none
Cc1c(O)ccc2cc(S(=O)(=O)c3ccccc3)c(=O)oc12	Pf growth 96h 12µM
CCOc1ccc2c(c1)c(N=NC(N)=S)c(O)n2C	Pf growth 48h 9.3µM, Pf growth 96h 5.2µM
CC[C@H](NC(C)C)[C@H](O)c1ccc(O)c(O)c1	Pf growth 48h inconclusive, Pf growth 96h 13µM (no result: SARS PLpro yeast, NS1 inh)
O=C(NCCO)c1ccc(Cl)c(Cl)c1	Pf growth 96h 15µM
Nc1nc(-c2cc(-c3cccc4ccccc34)nc(N)n2)cc(-c2cccc3ccccc23)n1	none (no result: Pf growth 48h, SARS PLpro yeast, Pf growth 96h)
O=C(Nc1ccccc1O)c1ccc(C(=O)c2ccccc2)o1	Pf growth 48h 8.3µM, Pf growth 96h inconclusive
CC1=CCC[C@@H]2[C@@](C)(CC/C(C)=C/C(=O)O)[C@H](C)CC[C@@]12C	none
COc1ccc(COc2cc(-c3cccc(OC)c3)nc3ccc(NC(=O)c4ccc(C)cc4)cc23)cc1	Pf growth 48h inconclusive, Pf growth 96h 3.3µM
O=C(COc1ccccc1)N/N=C/c1ccc([N+](=O)[O-])o1	Pf growth 48h 8.3µM, Pf growth 96h 10µM
COC(=O)c1ccc(NC(=O)CCN2C(=O)NC(C)(C)C2=O)cc1	none (no result: NS1 inh)
CCCCN(C(=O)c1ccc(S(=O)(=O)N(C)C)cc1)c1nc2ccccc2s1	Pf growth 48h inconclusive, Pf growth 96h 1.9µM
O=C(CSc1nnc(NC(=O)c2c(F)cccc2Cl)s1)Nc1ccccc1F	none
O=C(O)c1ccc(S(=O)(=O)NC2CC2)cc1	none
CCNC(=S)N/N=C(\C)c1ccc2ccccc2c1OC(F)F	Pf growth 48h 10µM, Pf growth 96h inconclusive (no result: NS1 inh)
CSc1ccc(CN(C)CC(=O)NC(=O)NCCC2=CCCCC2)cc1	Pf growth 48h inconclusive, Pf growth 96h inconclusive (no result: NS1 inh)
CCOC(=O)C1=CN(Cc2cccc(-c3ccc(F)cc3)c2)S(=O)(=O)N(C)C1C (stereo not drawn)	none (no result: Pf growth 48h, Pf growth 96h, NS1 inh)
CCN(C(=O)c1cccc(NC(=O)c2ccccc2)c1)C1CCCCC1	Pf growth 96h inconclusive
CCNC(=O)N1C(=O)C2(OCCO2)c2ccccc21	none (no result: Pf growth 96h)
CC(=O)c1cccc(NC(=O)C(C)OC(=O)CCN=C2NS(=O)(=O)c3ccccc32)c1 (stereo not drawn)	Pf growth 96h inconclusive (no result: NS1 inh)
CN(C)S(=O)(=O)c1cccc(-c2csc(N/N=C/c3ccco3)n2)c1	Pf growth 48h inconclusive, NS1 inh inconclusive
COP(=O)(OC)OC(c1ccc(Cl)cc1)P(=O)(OC)OC (stereo not drawn)	none (no result: SARS PLpro yeast, NS1 inh)
CCC(=O)N1N=C2C3CCN(CC3)C2C1c1ccc(C)cc1 (stereo not drawn)	Pf growth 96h 4.1µM
CCOc1ccc(N(CC(=O)Nc2cccc(OC)c2)S(=O)(=O)c2c(C)noc2C)cc1	Pf growth 48h inconclusive, Pf growth 96h 0.83µM
Cc1cccc2sc(NC(=O)c3ccc(Cl)s3)nc12	Pf growth 96h 13µM (no result: Pf growth 48h)
Cc1ccccc1S(=O)(=O)NCc1ccc(N2CCN(C)CC2)cc1	none
COc1cc2nc(N(CCCN(C)C)C(=O)c3ccc(S(=O)(=O)N(C)C4CCCCC4)cc3)sc2cc1OC	Pf growth 48h inconclusive, Pf growth 96h inconclusive (no result: NS1 inh)
Cc1ccc(-n2c(-c3ccc(Br)cc3)c[n+]3c2CCc2ccc4cccnc4c2-3)cc1	Pf growth 48h 1.7µM, Pf growth 96h 0.47µM
COc1ccc(OC)c(NC(=O)CSc2nc3ccccc3cc2Cc2ccccc2)c1	Pf growth 48h inconclusive, Pf growth 96h 6.6µM
Cc1ccc(OCC(=O)N/N=C\c2ccc(C)o2)c([N+](=O)[O-])c1	Pf growth 96h 5.9µM (no result: NS1 inh)

Bioassay records (PubChem BioAssay)
